LEDGF integ inh: blockers of LEDGF/p75-dependent integrase strand transfer – biochemical, TR-FRET, high throughput, primary screen; HIV-1 integrase (with human LEDGF/p75); TR-FRET IN-LEDGF/p75 DNA integration, Eu/Cy5; inhibition, % at 3.7 µM; 370,000 compounds, 0.64% hits;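 active = inhibition above the screen-wide mean plus 3 SD, cut at about 13% in these data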;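 note: signal is the Cy5 over europium emission ratio at 671 and 618 nm; 0% = plate median of compound wells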
MBD2 inh: inhibitors of MBD2 binding to methylated DNA, primary screen, biochemical, TR-FRET, DNA-binding domain, human; Methyl-CpG-binding domain protein 2 (Homo sapiens), Q9UBB5; MBD2 binding to methylated oligonucleotide; inhibition, % at 4.4 µM; 370,000 compounds, 0.31% hits; AID 686964, 2013; in the data active = inhibition above about 13%
TCR CD3 inh: inhibitors of human TCR-CD3 interaction, primary screen, biochemical, fluorescence, TAMRA-labeled TCR probe | inhibition, % at 9.4 µM | 360,000 compounds, 0.37% hits; in the data active = inhibition above about 19%;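 note: recombinant mutant TCR 2C K166C tagged with TAMRA read by polarization; 0% = receptor in buffer alone and 100% = receptor with positive control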
Rin1-Abl PPI inh: inhibitors of Rin1-Abl protein binding, primary screen, biochemical, TR-FRET; Tyrosine-protein kinase ABL1 (Homo sapiens) + Ras and Rab interactor 1 (Homo sapiens), …; inhibition, % at 7.35 µM; 360,000 compounds, 0.4% hits; AID 588664, 2011; in the data active = inhibition above about 5%, passing the limit was not always enough
Target sequence (P00519 whole entry, looked up): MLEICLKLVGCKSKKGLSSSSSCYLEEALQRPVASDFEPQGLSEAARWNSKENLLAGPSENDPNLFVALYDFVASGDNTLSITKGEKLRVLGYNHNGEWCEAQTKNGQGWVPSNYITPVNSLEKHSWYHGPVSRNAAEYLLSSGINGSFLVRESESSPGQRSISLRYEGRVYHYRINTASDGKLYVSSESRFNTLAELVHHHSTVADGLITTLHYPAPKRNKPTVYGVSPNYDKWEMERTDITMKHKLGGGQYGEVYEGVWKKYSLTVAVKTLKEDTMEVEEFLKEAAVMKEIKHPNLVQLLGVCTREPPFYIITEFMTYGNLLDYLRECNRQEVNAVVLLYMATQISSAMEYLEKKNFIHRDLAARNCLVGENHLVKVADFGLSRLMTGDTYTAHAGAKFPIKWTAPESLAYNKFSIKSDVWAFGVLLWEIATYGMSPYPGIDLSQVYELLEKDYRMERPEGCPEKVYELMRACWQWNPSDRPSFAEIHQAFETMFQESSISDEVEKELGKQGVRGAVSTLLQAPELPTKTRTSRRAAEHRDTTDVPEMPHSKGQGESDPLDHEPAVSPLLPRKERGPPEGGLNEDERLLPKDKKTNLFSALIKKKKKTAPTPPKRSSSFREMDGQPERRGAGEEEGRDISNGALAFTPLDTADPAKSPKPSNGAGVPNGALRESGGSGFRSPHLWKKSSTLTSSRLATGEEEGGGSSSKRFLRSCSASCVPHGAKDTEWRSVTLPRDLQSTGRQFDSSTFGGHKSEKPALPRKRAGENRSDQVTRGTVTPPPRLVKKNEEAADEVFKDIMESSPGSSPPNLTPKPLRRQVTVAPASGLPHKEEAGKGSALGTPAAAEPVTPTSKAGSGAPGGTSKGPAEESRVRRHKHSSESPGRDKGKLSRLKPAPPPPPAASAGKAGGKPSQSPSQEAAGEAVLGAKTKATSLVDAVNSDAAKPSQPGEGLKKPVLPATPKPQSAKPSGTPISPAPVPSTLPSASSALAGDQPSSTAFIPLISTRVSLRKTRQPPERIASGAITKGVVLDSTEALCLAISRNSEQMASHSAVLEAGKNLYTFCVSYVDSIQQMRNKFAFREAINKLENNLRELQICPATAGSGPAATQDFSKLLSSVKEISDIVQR
Target sequence (Q13671 whole entry, looked up): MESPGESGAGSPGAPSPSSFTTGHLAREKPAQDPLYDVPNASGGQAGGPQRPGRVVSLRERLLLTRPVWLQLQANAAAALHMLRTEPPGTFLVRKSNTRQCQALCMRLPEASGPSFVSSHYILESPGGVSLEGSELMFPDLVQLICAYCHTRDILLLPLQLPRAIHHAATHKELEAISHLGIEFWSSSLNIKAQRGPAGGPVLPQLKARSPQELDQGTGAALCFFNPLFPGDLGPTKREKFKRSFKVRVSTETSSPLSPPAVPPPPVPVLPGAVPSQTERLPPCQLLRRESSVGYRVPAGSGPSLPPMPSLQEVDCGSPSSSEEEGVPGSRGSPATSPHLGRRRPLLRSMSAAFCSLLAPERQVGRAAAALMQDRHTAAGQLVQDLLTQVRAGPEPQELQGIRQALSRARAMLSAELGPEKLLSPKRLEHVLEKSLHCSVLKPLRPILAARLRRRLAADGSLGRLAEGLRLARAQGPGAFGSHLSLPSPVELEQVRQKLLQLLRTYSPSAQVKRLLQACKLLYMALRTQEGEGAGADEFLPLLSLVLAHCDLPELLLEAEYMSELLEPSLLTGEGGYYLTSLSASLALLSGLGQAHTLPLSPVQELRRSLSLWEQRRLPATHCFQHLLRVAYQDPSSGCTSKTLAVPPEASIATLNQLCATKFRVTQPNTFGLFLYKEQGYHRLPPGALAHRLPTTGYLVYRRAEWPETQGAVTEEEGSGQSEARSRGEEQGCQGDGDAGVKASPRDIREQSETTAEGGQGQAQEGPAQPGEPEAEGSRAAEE
UHRF1 binding: UHRF1 methylated DNA binding inhibitors, primary screen, counter-screen for MBD2 inhibitor project, biochemical, TR-FRET, human UHRF1, single concentration; 370,000 compounds, 0.75% hits; AID 687016, 2013; UHRF1 binding to methylated oligo; inhibition, % at 4.4 µM; in the data active = inhibition above about 21%;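 note: UHRF1 SRA domain binding a hemimethylated CpG hairpin DNA probe; 0% = median of test compound wells and 100% = reference inhibitor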
Starred values were filed as active, the others as inactive; / = no result shown. An excerpt weighted towards active compounds, which were near 2% of everything screened.

SMILES	LEDGF integ inh	MBD2 inh	TCR CD3 inh	Rin1-Abl PPI inh	UHRF1 binding
NC(=S)N=Nc1c(O)[nH]c2ccc(F)cc12	0	-11	-3	-6	-12
COC(=O)c1ccc2nc(-c3ccco3)c(Cc3ccsc3)n2c1	4	4	8	/	13
COc1cc(C(=O)OCC(=O)Nc2c(C)n(C)n(-c3ccccc3)c2=O)c([N+](=O)[O-])cc1OC	6	2	-1	0	32*
COC(=O)c1ccc2nc(-c3ccc(Cl)cc3)c(Cc3cccc(Cl)c3)n2c1	2	5	2	/	4
Cc1ccc(C)c(NC(=O)COC(=O)CNC(=O)C2CCCCC2)c1	-3	0	-8	1	52*
O=C(CN1C(=O)c2ccccc2S1(=O)=O)Nc1cc(S(=O)(=O)N2CCCCC2)ccc1Cl	6	-3	-6	2	2
CC(C)[C@H](NS(=O)(=O)c1cccc(C(F)(F)F)c1)C(=O)OCC(=O)NC(=O)NCc1ccco1	-2	5	-6	1	4
O=C(O)CCCCCN=Cc1c(O)c2ccccc2oc1=O	-3	-3	-3	3	23*
O=C(Cn1ccnc1[N+](=O)[O-])NCCO	8	0	3	1	-2
O=C(O)c1ccc(CN2C(=O)c3cccc4c([N+](=O)[O-])ccc(c34)C2=O)cc1	/	/	/	3	/
O=C(CCNC(=O)c1ccc(Br)cc1)NCCCN1CCOCC1	-2	6	-1	2	23*
Cc1ccc(C2(C)NC(=O)N(CC(=O)NCCN3C(=O)S/C(=C\c4cccnc4)C3=O)C2=O)cc1 (stereo not drawn)	-3	-4	-3	-4	1
Cc1cc2oc3ccc(NCCCN4CCOCC4)cc3c(=O)c2cc1C	0	-11	2	-3	-4
CCc1ccc(S(=O)(=O)N2CCN(C(=O)c3cccnc3)CC2)cc1	2	-6	0	1	-2
CCOc1ccccc1-n1c(SCC(=O)N2CCCc3ccccc32)nnc1-c1cccnc1	-1	1	-4	2	5
CCCc1nc2ccc(C(=O)OC)cn2c1Cc1ccccc1C(F)(F)F	2	11	-3	4	25*
CCCCn1nnnc1C(c1ccccc1)N1CCN(C/C=C/c2ccccc2)CC1 (stereo not drawn)	4	3	2	4	-1
O=[N+]([O-])c1ccc(-c2cnc(SC(c3ccccc3)c3ccccc3)[nH]2)cc1	2	3	2	1	45*
CCOC(=O)c1c(C)[nH]c(C)c1S(=O)(=O)NCCN1CCN(c2cc(Cl)ccc2C)CC1	-1	2	5	4	58*
CCOC(=O)[C@]12CCC=C1N(Cc1ccc(Cl)cc1Cl)C(=O)[C@H](CC(=O)N1CCOCC1)C2	5	-5	9	/	-1
COc1ccc2[nH]c3nc(SC(C)C)nnc3c2c1	0	-4	4	-2	54*
O=C(COC(=O)c1ccc(Br)o1)Nc1nc2ccccc2s1	-1	0	4	-2	-3
Cc1ccsc1C(=O)N1CCC1(C)C(=O)NS(=O)(=O)c1ccccc1 (stereo not drawn)	1	2	3	3	-4
Cc1cc(/C=c2\sc3nc4ccccc4n3c2=O)c(C)n1-c1ccc(C(=O)O)cc1	1	4	-4	4	4
COC(=O)[C@]12CCCCC=C1N(CCC1=CCCCC1)C(=O)[C@H](CC(=O)NCc1cccc3ccccc13)C2	-2	6	2	/	21*
SMILES	LEDGF integ inh	MBD2 inh	TCR CD3 inh	Rin1-Abl PPI inh	UHRF1 binding
Cc1ccc2ccccc2[n+]1CCCS(=O)(=O)[O-]	1	0	0	5	36*
CC1=C(C(=O)N(C)C)CC(CC(=O)NCCc2ccccn2)C(=O)N1Cc1ccc(F)cc1 (stereo not drawn)	4	6	2	-1	19
Cc1ccc(S(=O)(=O)Nc2ccc(NC(=O)Nc3cccc(C(F)(F)F)c3)cc2)cc1	-1	0	9	-4	0
COC(=O)C1=C(C)N(Cc2cccc(C(F)(F)F)c2)C(=NCC2CC2)NC1c1ccc(F)cc1 (stereo not drawn)	-3	0	7	/	1
Cc1cc(OCC(=O)C(C)(C)C)c2c(-c3ccccc3)cc(=O)oc2c1	0	-4	5	-1	-2
COc1ccc(C(=O)NNC(=O)c2ccncc2)cc1[N+](=O)[O-]	-1	-2	5	8	0
CCOc1cc(NC(=S)NCC2CCCO2)c(OCC)cc1NC(=O)c1ccccc1C (stereo not drawn)	1	-1	-6	-3	47*
Cc1cc(C(=O)OCC(=O)N2CCC(C)CC2)c2ccccc2n1	35*	-2	-6	0	2
O=C(COC(=O)[C@@H]1CCCN1C(=O)c1cccs1)Nc1cccc(Cl)c1	1	-2	-1	2	-4
COC(=O)c1ccc2nc(C3CCCCC3)c(Cc3ccccc3OC)n2c1	6	-2	1	/	12
COc1cccc2sc(Nc3nc(-c4cc5ccccc5oc4=O)cs3)nc12	0	0	19*	-4	-3
CCN(CC)CCN(C(=O)CCS(=O)(=O)c1ccccc1)c1nc2c(C)cc(C)cc2s1	-10	1	0	5	1
CC1=NN(c2ccc(Cl)c(C(=O)O)c2)C(=O)/C1=C\c1ccc(-c2ccc(C(=O)O)cc2)o1	-1	-3	7	-4	3
Cn1c(=O)c(Nc2ccc(Cl)cc2)c2c3c(cccc31)C(=O)c1ccccc1-2	0	1	42*	/	-1
COc1ccccc1/C=C/C=N/n1c(C)nnc1C	3	1	3	2	68*
C=CCn1c(CNS(=O)(=O)c2ccc(F)cc2)n[nH]c1=S	-7	-1	-2	-3	42*
CC(C)c1ccc(S(=O)(=O)/N=C2\C=C(NS(=O)(=O)c3ccccc3)C(=O)c3ccccc32)cc1	25*	-16	-4	-4	-4
O=C(COc1ccc(F)cc1)Nc1nnc(S(=O)(=O)N2CCCC2)s1	-5	0	0	1	37*
O=C(CCC(=O)c1ccc(F)cc1)NC1CCCN(Cc2ccccc2F)C1 (stereo not drawn)	4	1	-2	3	1
COc1cccc(/C=C2\SC(=S)N(CC(=O)N(C)C3CCS(=O)(=O)C3)C2=O)c1 (stereo not drawn)	2	9	0	2	23*
CN1CCN(C2CN(Cc3cn(Cc4ccc(F)cc4)nn3)S(=O)(=O)C2)CC1 (stereo not drawn)	0	7	-1	/	21*
CC(C)(C)c1ccc(/C=N/N2C(=O)CSC2=S)cc1	1	-1	7	1	-1
O=C(CCSc1ccccc1)Nc1ccccc1Br	2	13	-4	-1	26*

Screening data as filed in PubChem BioAssay.
